Screening data as filed in PubChem BioAssay.
CHO-K1 Ca antag = nonselective inhibitor or artifact in parental CHO-K1 cells. inhibition, % at 3 µM. ATP-induced calcium, Fluo-8 fluorescence. 360,000 tested, 0.6% active. AID 602250;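 active = inhibition above a per-plate cutoff, the plate's mean sample inhibition plus 3 SD, cut at about 24% in these data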
M1 ag parental = counter-screen for M1 agonists: effect in parental CHO-K1 cells | Fluo-8 calcium fluorescence; scaled to maximal ATP response, vehicle zero | activation, % at 3 µM | 360,000 tested, 0.48% active; in the data active = activation above about 15%;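 note: untransfected CHO-K1 host cells lacking M1 receptor as counterscreen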
CHRM1 antagonist = human M1 muscarinic receptor antagonists, primary screen, CHO-K1 cells, Fluo-8 calcium fluorescence, 1536-well; CHO-K1 hM1, ACh EC80 antagonist; AID 588852, 2011; Muscarinic acetylcholine receptor M1 (Homo sapiens), P11229; inhibition, % at 3 µM; 360,000 tested, 1.3% active;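 active = percent inhibition above its own plate's cutoff, namely the mean of that plate's compound wells plus 3 SD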;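 note: peak over basal fluorescence ratio during 140 s after agonist addition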
Target sequence (P11229 whole entry, looked up): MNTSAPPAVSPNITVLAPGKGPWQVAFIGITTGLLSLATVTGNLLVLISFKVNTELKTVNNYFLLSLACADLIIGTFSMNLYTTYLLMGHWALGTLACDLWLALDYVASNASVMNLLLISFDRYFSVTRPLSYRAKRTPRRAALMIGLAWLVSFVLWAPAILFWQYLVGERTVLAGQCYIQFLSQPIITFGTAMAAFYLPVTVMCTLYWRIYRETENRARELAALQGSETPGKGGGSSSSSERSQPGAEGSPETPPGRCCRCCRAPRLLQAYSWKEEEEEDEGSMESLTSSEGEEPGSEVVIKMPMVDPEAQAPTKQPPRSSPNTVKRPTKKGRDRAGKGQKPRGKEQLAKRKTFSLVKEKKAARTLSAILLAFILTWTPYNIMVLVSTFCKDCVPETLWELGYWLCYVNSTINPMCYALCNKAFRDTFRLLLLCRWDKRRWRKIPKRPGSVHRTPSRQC
M1 PAM parental = nonselective calcium activators in parental CHO-K1 cells, primary screen, counter-screen for M1 PAM project, cell-based, Fluo-8 calcium fluorescence, full deck, 1536-well; 360,000 tested, 0.02% active; ATP EC20; 0% at ATP EC20, 100% at ATP max; activation, % at 3 µM;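 active = activation above the run cutoff, the mean activation of all test compounds plus 3 SD, cut at about 40% in these data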;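 note: peak over basal fluorescence ratio in a 140 s read after ATP addition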
CHRM1 PAM = human M1 muscarinic receptor positive allosteric modulators, primary screen, CHO-K1 cells, Fluo-8 calcium fluorescence, 1536-well; Muscarinic acetylcholine receptor M1 (Homo sapiens), P11229; 360,000 tested, 0.088% active; activation, % at 3 µM; CHO-K1 hM1, ACh EC20; 0% = ACh EC20, 100% = maximal ACh; in the data active = activation above about 19%, passing the limit was not always enough
M1 ag = human M1 muscarinic receptor agonists, primary screen, Fluo-8 calcium fluorescence, CHO-K1 cells, HTS. CHO-K1 hM1, agonist mode; 0% DMSO, 100% acetylcholine EC100. 360,000 tested, 0.33% active. activation, % at 3 µM;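 active = activation above the run's mean compound activation plus 3 SD, cut at about 16% in these data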;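 note: peak over basal fluorescence ratio within a 140 s kinetic read after compound addition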
Large screens that a line does not name were inactive. A selection: hits, their analogues and other compounds. The true share with any hit is near 2.3%.

CCN(CC)C(=O)C1=C(C)N(Cc2ccc(F)cc2)C(=O)C(CC(=O)NCCCCc2ccccc2)C1 (centres undefined)	none
CC(/C=N/NC(=O)c1sc(N)nc1C)=C\c1ccccc1	M1 ag 25
O=C1CSC(=Nc2ccc(Cl)cc2)N1Cc1ccco1	CHO-K1 Ca antag 29
C[C@@H]1CCCCCCCCC(=O)OCCN[C@H](C)CCCCCCCCC(=O)OCCN[C@H](C)CCCCCCCCC(=O)OCCN1	CHRM1 antagonist 47.0
CCCCOc1ccc(CN2CCCCC2)cc1	CHRM1 antagonist 42.4
Clc1ccc(CSc2nnnn2-c2ccc3c(c2)OCO3)c(Cl)c1	none
CCC(C)NC(=O)c1ccc([N+](=O)[O-])c(Cl)c1 (centres undefined)	none
CC(C)C(=O)Nc1ccc(C(=O)Nc2ccc(S(=O)(=O)N3CCOCC3)cc2)cc1	none
Oc1ccc(Nc2nnc(-c3ccc(O)cc3)c3ccccc23)cc1	CHRM1 antagonist 36
N#C/C(=C/c1ccc(N2CCOCC2)o1)C(=O)Nc1ccccc1	M1 ag parental 61.4, M1 ag 50.4
COc1cccc(OC)c1C(=O)NCCOc1cc(C)cc(C)c1	M1 ag parental 15
O=C(COC(=O)/C=C/c1ccccc1Cl)NC1CCCC1	none
O=C(C(=Cc1ccccc1)CN1CCCCC1)c1ccccc1	CHRM1 antagonist 39.4
C[C@H](CO)N1C[C@H](C)[C@@H](CN(C)S(=O)(=O)c2cn(C)cn2)Oc2ccc(NC(=O)Nc3ccccc3)cc2C1=O	none
Cn1nnnc1SCc1ccc([N+](=O)[O-])cc1	none
COC(=O)c1ccc(-c2noc(CN3CCCCC3c3nccn3C)n2)cc1 (centres undefined)	CHRM1 antagonist 35.3
OC1CC2CCC(C1)N2CCCN1c2ccccc2Sc2ccc(Cl)cc21 (centres undefined)	CHRM1 antagonist 67.4
Cc1nc2ccccn2c1-c1csc(NCc2ccco2)n1	none
COC(=O)c1ccc(CN2CCCC(C(=O)c3cc(F)ccc3OC)C2)cc1 (centres undefined)	none
NC(=O)c1ccc(NC(=O)COC(=O)CCN2C(=O)c3ccccc3C2=O)cc1	none
COc1ccc(C(=O)OCC(=O)Nc2c(C)cccc2C)c(OC)c1OC	none
Cc1[nH]c(=S)[nH]c(=O)c1Cc1c(O)ccc2ccccc12	CHRM1 PAM 27, M1 ag 35
O=C(CN1CCN(c2ccccc2O)CC1)Nc1cccnc1Cl	none
Cc1cc(OC(=O)c2c(Cl)cc(Cl)cc2Cl)nc(C)n1	CHRM1 PAM 24.4
O=C(CN1CCCC1)N1c2ccccc2Sc2ccc(C(F)(F)F)cc21	CHRM1 antagonist 99
Cc1ccc(NC(=O)CSc2nc3[nH]ncc3c(=O)[nH]2)c(C)c1	none
COC(=O)c1ccc(CSc2ccccc2NC(=S)Nc2cccc(SC)c2)o1	none
Cc1ccc(Nc2nc(-c3c(C)nc4ncccn34)cs2)cc1	none
Cc1ccc2c(c1)N(C(=O)CSc1nncn1C)C(C)(C)c1ssc(=S)c1-2	CHRM1 antagonist 41
Cc1nn(C)c(C)c1N1C(=O)c2cccc3c(Br)ccc(c23)C1=O	none
Clc1cccc(OCCN2CCCC2)c1	none
Fc1ccccc1C1c2[nH]c3ccccc3c2CCN1Cc1cccn1-c1ncccn1 (centres undefined)	none
O=C(COc1ccc(S(=O)(=O)Nc2ccc(Cl)cc2)cc1)N1CCOCC1	M1 ag 18
O=C(Nc1ccc(Br)cc1)c1cccc(S(=O)(=O)Nc2cnc3ccccc3c2)c1	none
O=C(/C=C/c1ccc(Cl)c([N+](=O)[O-])c1)Nc1cccc(NC(=O)c2ccco2)c1	CHO-K1 Ca antag 28, CHRM1 antagonist 34
CN(C)c1ccc(-c2csc(C(O)c3cccc(Cl)c3)n2)cc1 (centres undefined)	CHRM1 antagonist 41.5, M1 ag 18.5
COc1ccc(-c2cn(Cc3ccc(C(=O)NCc4ccc(C)cc4)cc3)c(C(C)N)n2)cc1 (centres undefined)	none
O=C(NCCCN1CCOCC1)c1ccc(Sc2cccc(Cl)c2)c([N+](=O)[O-])c1	CHRM1 antagonist 82.5
CCCN(CC(=O)Nc1ccccc1C)C(=O)c1cccc(S(=O)(=O)N2CCc3ccccc3C2)c1	CHRM1 antagonist 35
CN(C(=O)c1ccc2c(c1)SC1=NS(=O)(=O)CCN12)C(c1ccccc1)c1ccccc1	CHRM1 antagonist 41.0
Fc1ccc(NC(=S)N2CCCN(c3ccc(C(F)(F)F)cn3)CC2)c(F)c1	CHO-K1 Ca antag 24.3, CHRM1 antagonist 33.9
COc1ccc(-c2csc(NC(=O)CCNC(=O)c3ccco3)n2)cc1	none
Cc1c(NC(=O)C(C)OC(=O)Cc2ccc(F)cc2)c(=O)n(-c2ccccc2)n1C (centres undefined)	CHO-K1 Ca antag 25, CHRM1 antagonist 38
C/C(=N\NC(=O)c1cc2ccccc2cc1O)c1ccccn1	CHRM1 PAM 29.1
COC(=O)CNC(=O)COC(=O)/C=C/c1ccc2ccccc2n1	M1 ag parental 16
CC(C)c1c(C(=O)N/N=C/c2cccs2)nnn1-c1nonc1N	M1 ag parental 33.1, M1 ag 33.6
COC(=O)C(CCSC)NC(=O)c1cc2c(n(-c3ccccc3)c1=O)CC(C)(C)CC2=O (centres undefined)	CHO-K1 Ca antag 27
NS(=O)(=O)c1ccc(CCNC(=O)c2ccccc2F)cc1	CHO-K1 Ca antag 28
CC1CCN(C(=O)Cn2nnc(-c3ccc(C(C)C)cc3)n2)CC1	none
Cc1ccc(CN2CCN(CCCn3cnc4c(OCc5ccccc5)ncnc43)CC2)cc1	CHRM1 antagonist 46.8
CC(OC(=O)c1cc(Br)ccc1O)C(=O)Nc1ccc(S(=O)(=O)N2CCCC2)cc1 (centres undefined)	none
OCCC1CN(Cc2cc3c(cc2Cl)OCO3)CCN1C1CCCC1 (centres undefined)	CHRM1 antagonist 38.3
Cc1cc(=O)oc(C)c1C(=O)OCC(=O)c1ccc(Cl)cc1	none
CCn1ncc(CN2CCCC(C(=O)c3cccc(OC(C)C)c3)C2)c1C (centres undefined)	CHRM1 antagonist 98.1
